Vc quorum ag: induces V. cholerae light production without autoinducers; actives 0.16% (n = 350,000); activation, % at 18.7 µM; V. cholerae BH1578 lux reporter, luminescence, 6 h; AID 588436; in the data active = activation mostly above about 9.7%, no sharp cut-off
MazF activator: activators of E. coli MazEF toxin-antitoxin RNase; FAM/BHQ RNA-DNA oligo cleavage fluorescence, 5 h; P0AE70; activation, % at 20 µM; actives 0.32% (n = 350,000); AID 504720; in the data active = activation above about 50%
Target sequence (P0AE70 whole entry, looked up): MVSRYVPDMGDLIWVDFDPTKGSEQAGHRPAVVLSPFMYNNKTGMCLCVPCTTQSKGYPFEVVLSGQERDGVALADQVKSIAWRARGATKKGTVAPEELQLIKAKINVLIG
FadD28 binding: inhibitors of Mycobacterium tuberculosis FadD28 bisubstrate binding; actives 0.22% (n = 360,000); inhibition, % at 12.5 µM; FadD28 bisubstrate probe binding, fluorescence polarization; in the data active = inhibition above about 8.5%, passing the limit was not always enough
UGM FP inh: Mtb UDP-galactopyranose mutase inhibition; purified UGM, fluorescence polarization probe displacement; actives 0.06% (n = 320,000); inhibition, % at 10 µM; in the data active = inhibition above about 10%, passing the limit was not always enough
Rv3671c inh: Rv3671c (M. tuberculosis) protease inhibition | P9WHR9 | actives 0.048% (n = 320,000) | inhibition, % at 5.96 µM;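 note: extracellular domain of Rv3671c used as enzyme; 0% = enzyme with DMSO and 100% = no enzyme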
Target sequence (P9WHR9 whole entry, looked up, the tested form may be a part): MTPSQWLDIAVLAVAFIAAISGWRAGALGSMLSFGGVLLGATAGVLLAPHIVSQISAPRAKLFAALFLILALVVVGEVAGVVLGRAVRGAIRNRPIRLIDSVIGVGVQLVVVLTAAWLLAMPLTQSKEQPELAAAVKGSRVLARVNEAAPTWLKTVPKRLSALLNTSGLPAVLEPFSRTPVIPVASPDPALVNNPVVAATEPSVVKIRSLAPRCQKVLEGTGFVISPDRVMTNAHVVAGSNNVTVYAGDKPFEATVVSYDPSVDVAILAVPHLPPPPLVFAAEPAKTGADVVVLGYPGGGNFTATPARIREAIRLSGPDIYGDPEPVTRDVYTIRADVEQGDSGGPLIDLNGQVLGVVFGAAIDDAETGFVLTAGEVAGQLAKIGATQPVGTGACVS
Mtb betalactam: beta-lactam sensitization of Mtb H37Rv | M. tuberculosis H37Rv growth with meropenem, percent inhibition | inhibition, % at 25 µM | actives 0.27% (n = 330,000); call rule not given here;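 note: growth measured after seven days incubation then overnight dye step; 0% = bacteria only wells and 100% = bacteria with antibiotic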
Rv3671c cf: confirmation of M. tuberculosis Rv3671c protease inhibitors; actives 40% (n = 140); inhibition, % at 5.96 µM; shares compounds with Rv3671c inh
DNA intercalat: counter-screen: DNA intercalators. shares compounds with UGM FP inh. acridine orange-DNA binding, fluorescence polarization. AC50, µM. actives 60% (n = 35). AID 463198;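 active = fitted AC50 no greater than ten times the top concentration tested, cut at about 17 µM in these data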
* marks the source's active call; other numbers are inactive results; i = inactive; u = inconclusive; x = no result given. Only some compounds are listed: those with a hit (about 0.74% of all), similar ones and a draw of the others. Cut-off read from the data, not from the text of the source, unless noted: active = inhibition above about 38%; inactive = the rest.

SMILES	Vc quorum ag	MazF activator	FadD28 binding	UGM FP inh	Rv3671c inh	Mtb betalactam	Rv3671c cf	others
Cc1cccc2cc3c(N)c(C(=O)Nc4ccc(N5CCOCC5)cc4)sc3nc12	i	-28	-3	-1	11	15	x
CC1=C(C(N)=O)C(c2ccccc2)n2nc(-c3cccc(C)c3)nc2N1 (stereo not given)	0	-4	-2	-1	65*	-3	60*
CC12CCC(=O)N1C(C(=O)Nc1cc(C(F)(F)F)ccc1N1CCCCC1)CS2 (stereo not given)	i	0	-1	-2	40*	-2	0
CC(C)c1c(C#N)c(N)nc(SCC(=O)c2cc3ccccc3oc2=O)c1C#N	-2	-6	-3	-2	-15	94	x
CCOC(=O)N1CCN(S(=O)(=O)c2ccc(C(=O)NNc3nc4cc(C)cc(C)c4s3)cc2)CC1	i	10	3	-1	16	-2	x
COc1cc(C2c3[nH]c4ccccc4c3CC3COC(=O)N32)cc(OC)c1O (stereo not given)	i	5	0	x	x	x	x
O=C(CCN1C(=O)/C(=C\c2cccs2)SC1=S)NC1=NCCS1	0	10	-3	-1	-17	u	x
CCOC(=O)C1CCN(S(=O)(=O)c2ccc3[nH]c(=O)c(=O)[nH]c3c2)CC1	i	3	-1	2	5	-8	x
CC(C)Oc1ccc(CCC(=O)N/N=C/c2ccc3c(c2)OCO3)cc1	i	-1	-2	3	38*	1	0
CC(C)c1ccc(/C=N/NC(=O)c2nnn(-c3nonc3N)c2CN(C)C2CCCCC2)cc1	i	-2	0	0	-10	1	x
COC(=O)CN1CCN(C(c2ccccc2)c2ccccc2)CC1	0	1	0	-3	-5	-8	x
COc1ccc(-c2cc(-c3ccccc3)nc(SCC(=O)Nc3ncc(C)s3)c2C#N)cc1	-1	-46	-1	-2	-111	9	x
C[n+]1c(-c2ccccc2)c2cc(N)ccc2c2ccc(N)cc21	0	-64	13*	-1	74*	100	90*
O=C(NCc1ccco1)c1cccc(Nc2nc3ccc(Br)cc3[nH]2)c1	i	11	-10	0	40*	-3	44*
Nc1sc2c(c1C(=O)NC1CC1)CCCC2	i	-1	0	0	-2	2	x
CCc1nc(SCC(=O)Nc2ccc3c(c2)OCCO3)c2oc3ccccc3c2n1	7	-15	-2	-2	2	11	x
CC1CCN(S(=O)(=O)c2ccc3[nH]c(=O)c(=O)[nH]c3c2)CC1	-1	8	-4	-4	62*	-12	-3
COc1cc(C2C(C#N)=C(N)Oc3cc(N(C)C)ccc32)cc2c1OCO2 (stereo not given)	i	64*	1	0	9	5	x
O=C(OCC(=O)c1c[nH]c2ccccc12)c1ccc([N+](=O)[O-])s1	0	12	-1	1	-23	100	x
O=C(CSc1nncs1)NNC(=O)c1ccco1	-5	7	-1	0	4	-4	x
CCNC(=S)N1CCC(C(=O)c2ccc(F)cc2)CC1	1	-6	-4	x	x	x	x
c1ccc(-c2nc3cc4ccccc4cc3[nH]2)nc1	i	14	-4	0	39*	89	44*
CCN1/C(=C\c2ccc3cc(C)ccc3[n+]2CC)Sc2cc(C)c(C)cc21	0	82*	1	x	x	x	x
Oc1ccc(/C=N/Nc2ccnc3cc(Cl)ccc23)cc1O	0	-2	12*	-1	54*	1	30
COC(=O)c1c(Cl)c2n3ccccc3c(C)c(-c3ccccc3)c-2c1C(=O)OC	0	-53	0	x	0	-1	x
SMILES	Vc quorum ag	MazF activator	FadD28 binding	UGM FP inh	Rv3671c inh	Mtb betalactam	Rv3671c cf	others
O=C(OCC(=O)N1CCCCCC1)c1ccccc1Br	i	6	-4	-4	3	-2	x
Cc1ccc(C(O)c2ncc(-c3ccc4ccccc4c3)[nH]2)cc1F (stereo not given)	0	x	-3	x	x	x	x
COc1cccc(CNC(=O)c2ccc(NC(=O)C3=CSCCO3)cc2)c1	i	-21	-3	-3	61*	8	-6
O=C(N/N=C/c1cc(Br)c(O)c(Br)c1O)c1ccc2c(c1)OCCO2	0	9	12*	2	42*	6	21
CN1C(=O)NC(c2ccccc2[N+](=O)[O-])C2=C1CCCC2=O (stereo not given)	0	-100	7	12*	74*	0	38*
O=C(N/N=C/c1cc(Br)c(Br)o1)c1ccc2c(c1)OCCO2	0	-4	-4	2	2	5	x
COc1cc2nc(Nc3ccc(C)c(Cl)c3)nc(N)c2cc1OC	i	-22	-5	4	74*	100	74*
Cc1ccc(CNc2ncnc3ccc(-c4ccoc4C)cc23)o1	i	x	-2	x	x	x	x
Cc1cc(N2CC(C)OC(C)C2)nc2ccccc12 (stereo not given)	i	6	-2	-2	-6	-2	x
CCc1cccc2c(/C=N/NC(=O)c3cccc(S(=O)(=O)Nc4ccccc4Cl)c3)c[nH]c12	0	-17	34*	1	11	47	x
CC(C)(C)C1(C)OC(=O)C(=Cc2ccc(OCC(=O)Nc3ccccc3)cc2)C(=O)O1 (stereo not given)	0	-19	-1	1	2	-6	x	DNA intercalat=>35
CC(=O)c1c(C(C)=O)c(C)n(-c2cccc([N+](=O)[O-])c2)c1C	-1	-10	-3	x	0	0	x
O=C1CCC[C@@H]2[C@@H](Cc3ccccc3)[C@H](N3CCN(c4ccccc4)CC3)C[C@@H]3CCN1[C@@H]32	-1	7	-1	x	x	x	x
CN(C)C(=O)CCc1ccc2c3c([nH]c2c1)[C@]1(CCC2CCCC2)[C@@H](C(=O)N2CCOCC2)C[C@H](CC(=O)NC(C)(C)C)C(=O)N1CC3	i	59*	0	x	x	x	x
Cc1cc(C)n2nc(SCC(=O)N/N=C/c3ccccn3)nc2n1	0	2	-1	1	76*	1	-6
Cc1nn(C)c(C)c1N1C(=O)c2cccc3c(N)ccc(c23)C1=O	i	i	4	68*	11	-17	x	DNA intercalat=6.1*
Cc1ccc(Cl)cc1N1CCN(C(=O)C2CCN(S(C)(=O)=O)CC2)CC1	-1	-4	-1	6	-11	-7	x	DNA intercalat=>35
Cc1cc2c(N)cccc2nn1	i	-26	3	-1	55*	2	-1
Cc1cc(C)c(S(=O)(=O)N2CCN(c3ccccn3)CC2)c(C)c1	i	0	-5	x	x	x	x
C/C(=N/Nc1ccc(C(=O)O)cc1)c1ccc2c(c1)Nc1ccccc1S2	i	-3	20*	x	x	x	x
